Inconclusive results are not listed. Calls of active or inactive are those of the source. The call rests on the fitted dose curve; in most records, active means well fitted inhibition curve with a large enough effect; inconclusive means small, poorly fitted or top-dose-only effect; inactive means flat fitted curve, though single readings scatter. Where a SMILES comes first, the peptide text is derived from it. The star is where a group is joined. AMC = Cc1cc(=O)oc2cc(N*)ccc12; Cbz = O=C(OCc1ccccc1)*
Columns and labels:
Assay in all cases: Cytotoxic Profiling of Annotated Libraries Using Quantitative High-Throughput Screening (AID 1296008); further: nearly all actives have a fitted effect of over 60% in size
Settings in all cases: Five cell lines viability, CellTiter-Glo ATP luminescence, 48-72 h; max response: hits give low values
[1] = tested on: CRL-7250
Procedure, shortened: (§1)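 Cells exposed to compounds for 48 or 72 hr at 37 degrees Celsius. Viability read as ATP-coupled luminescence with CellTiter-Glo after 10 min at room temperature.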

[2] = tested on: HEK293
Procedure, shortened: as §1

[3] = tested on: HaCat
Procedure, shortened: as §1

[4] = tested on: KB-3-1
Procedure, shortened: as §1

[5] = tested on: NIH3T3
Procedure, shortened: as §1
On the % scale 0 is the no-effect control and ±100 the full control effect; potency means the concentration at half of the fitted maximal effect.

CC1=CC(=O)CC(C)(C)C1CO[C@@H]1O[C@H](CO)[C@@H](O)[C@H](O)[C@H]1O (stereo not given in full)
inactive: max response [1] -5.79% | max response [2] -1.36% | outcome [3] | max response [4] 7.69% | max response [5] -1.71%

COc1cc(C)c(C(=O)O[C@@H]2[C@H](O)[C@@H](CO)O[C@H]2n2ccc(=O)[nH]c2=O)c(OC)c1
inactive: outcome [1] | max response [2] 3.08% | outcome [3] | outcome [4] | max response [5] 2.52%

C[C@@H]1O[C@@H](O[C@H]2[C@H](O)[C@@H](O)[C@H](OC(=O)[C@]34CCC(C)(C)C[C@H]3C3=CCC5[C@@]6(C)CC[C@H](O[C@@H]7O[C@H](C(=O)O)[C@@H](O)[C@H](O)[C@H]7O)C(C)(C)C6CC[C@@]5(C)[C@]3(C)CC4)O[C@@H]2CO)[C@H](O)[C@H](O)[C@H]1O (stereo not given in full)
inactive: outcome [1] | max response [2] -4.26% | outcome [3] | max response [4] -0.526% | max response [5] -1.98%

COC(=O)C1=COC(OC2OC(CO)C(O)C(O)C2O)C2C(C)CC(=O)C12O (stereo not given)
inactive: outcome [1] | max response [2] 2.83% | max response [3] -24.6% | outcome [4] | outcome [5]

C=C1CC[C@H]2[C@@](C)(CCC(O)[C@@]2(C)CO)[C@@H]1/C=C/C(=C\C(=O)O)C(=O)O (stereo not given in full)
inactive: max response [1] -1.65% | max response [2] -0.745% | outcome [3] | outcome [4] | max response [5] -1.97%

COCC1OC(OC(C)(C)C2CCC3(C)C=C(C4CCC5C4(C)CC(O)C4OC(C(C)(C)O)CCC45C)CCC3O2)C(NC(C)=O)C(O)C1O (stereo not given)
inactive: outcome [1] | max response [2] 2.29% | outcome [3] | max response [4] 7.28% | max response [5] 1.37%

CC1(C)CC[C@]2(C(=O)O[C@@H]3O[C@H](CO)[C@@H](O)[C@H](O)[C@H]3O)[C@H](O)C[C@]3(C)C(=CCC4[C@@]5(C)CC[C@H](O[C@@H]6OC[C@@H](O)[C@H](O)[C@H]6O)[C@@](C)(C(=O)O)C5CC[C@]43C)[C@@H]2C1 (stereo not given in full)
inactive: max response [1] -8.24% | max response [2] -10.4% | outcome [3] | max response [4] -4.94% | max response [5] 4.43%

COc1cccc(C(=O)NCCNc2nc3cc(C)cc(C)c3cc2C#N)c1
inactive: max response [1] -1.46% | max response [2] -19% | outcome [3] | max response [4] 5.87% | max response [5] -4.31%

CCN1CCN(C(=O)N[C@@H](C(=O)N[C@@H]2C(=O)N3[C@@H]2SC(C)(C)[C@@H]3C(=O)O)c2ccccc2)C(=O)C1=O
inactive: max response [1] -7% | max response [2] -6.17% | outcome [3] | outcome [4] | outcome [5]

CC(C)C1(O)C=C2C(=O)CC3C(C)(C(=O)O)CCCC3(C)C2CC1 (stereo not given)
inactive: max response [1] 3.97% | max response [2] 0.541% | outcome [3] | max response [4] -0.238% | outcome [5]

NC(=O)NCCCC(NC(=O)Cc1ccccc1)C(=O)O (stereo not given)
inactive: outcome [1] | max response [2] -0.44% | outcome [3] | max response [4] 3.03% | max response [5] 3.99%

CC(=O)c1[nH]cc(CCC(=O)O)c1CC(=O)O
inactive: outcome [1] | max response [2] -1.24% | outcome [3] | outcome [4] | max response [5] -3.85%

COC(=O)C1=CO[C@@H](O[C@@H]2O[C@H](CO[C@@H]3O[C@H](CO)[C@@H](O)[C@H](O)[C@H]3O)[C@@H](O)[C@H](O)[C@H]2O)[C@@H]2C(CO)=CC[C@H]12
inactive: max response [1] -2.64% | max response [2] 1.28% | outcome [3] | outcome [4] | outcome [5]

COC(=O)[C@]1(C)CCC[C@@]2(C)C(=O)CC[C@H]3C(=O)C=C(CC[C@@H]21)C3O (stereo not given in full)
inactive: max response [1] -8.93% | max response [2] -5.09% | outcome [3] | max response [4] -0.869% | max response [5] 1.41%

COc1cc(Nc2ccc([N+](=O)[O-])cc2C(=O)O)cc2ccccc12
inactive: max response [1] -0.179% | max response [2] 1.77% | outcome [3] | max response [4] -5.92% | max response [5] -2.53%

CCC(C)/C=C(C)/C=C/C1=CC2=CC(=O)C(C)(O)C(OC(C)=O)C2CO1 (stereo not given)
inactive: outcome [1] | max response [2] -22.7% | max response [3] 4.74% | max response [4] -4.84% | outcome [5]

C[C@@H](CC[C@@H]1[C@@]2(C)CCCC(C)(C)C2CC[C@@]1(C)O)CC(=O)O (stereo not given in full)
inactive: outcome [1] | max response [2] -2.2% | outcome [3] | outcome [4] | max response [5] 0.858%

COc1ccc(/C=C/C(=O)N2CCCC2)cc1
inactive: max response [1] 1.09% | max response [2] 2.31% | outcome [3] | max response [4] 2.27% | max response [5] -2.69%

C=C1CC2C3(C)C(O)CC(=O)C(C)(C)C3C(O)C(OC(C)=O)C2(C)C2C(=O)OC(C)(C(=O)OC)C(=O)C12C (stereo not given)
inactive: outcome [1] | max response [2] -2.76% | outcome [3] | outcome [4] | max response [5] -16.8%

CNc1nc(Cc2ccccc2)nc2c1CCNC[C@@H]2C
inactive: max response [1] -3.14% | max response [2] -0.288% | max response [3] -17.6% | max response [4] -9.65% | outcome [5]

CC[C@@H](C)[C@H](N)C(=O)N1Cc2ccccc2C1
inactive: max response [1] -11.3% | max response [2] -17.7% | outcome [3] | max response [4] -3.64% | max response [5] 0.412%

COc1cc(C[C@@]2(O)CO[C@@H](c3ccc(O[C@@H]4O[C@H](CO)[C@@H](O)[C@H](O)[C@H]4O)c(OC)c3)[C@H]2CO)ccc1O
inactive: max response [1] -6.96% | max response [2] 0.509% | max response [3] -8.64% | max response [4] 1.94% | outcome [5]

C=C1[C@H](OC(C)=O)[C@H]2[C@@H](OC(C)=O)C(C)C[C@]2(OC(C)=O)C(=O)[C@H](C)/C=C/C(C)(C)C(=O)[C@H](OC(=O)C(C)C)[C@H]1OC(C)=O (stereo not given in full)
inactive: max response [1] 2.65% | max response [2] -3.57% | outcome [3] | outcome [4] | outcome [5]

COc1cc(O)c2c(c1Cl)CC(C)OC2=O (stereo not given)
inactive: outcome [1] | max response [2] -0.0766% | outcome [3] | max response [4] 3.15% | outcome [5]

CC1=C[C@H]2[C@@H](CC1=O)[C@H](C)C[C@H](O)[C@H]2C(C)C
inactive: max response [1] -22.7% | max response [2] -24.5% | outcome [3] | max response [4] -6.12% | max response [5] -7.42%

CC1(C)C2CC[C@]3(C)C(C(=O)C=C4[C@H]5C[C@@](C)(C(=O)O)CC[C@]5(C)CC[C@]43C)[C@@]2(C)CC[C@@H]1O (stereo not given in full)
inactive: outcome [1] | max response [2] -0.352% | outcome [3] | outcome [4] | max response [5] 2.21%

COc1ccc(OC)c(C2C(C#N)=C(N)Oc3n[nH]c(-c4ccc5ccccc5c4)c32)c1 (stereo not given)
inactive: outcome [1] | max response [2] 0.943% | max response [3] -8.38% | outcome [4] | outcome [5]

C=C1CCC2C(C)(C(=O)O)CCCC2(C)C1CC/C(C)=C\CO (stereo not given)
inactive: max response [1] -2.2% | max response [2] -6.37% | outcome [3] | outcome [4] | outcome [5]

COc1c(-c2ccc(O)cc2)cc(OC)c2c1oc1cc(O)c(OC3OC(CO)C(O)C3O)cc12 (stereo not given)
inactive: max response [1] -0.713% | max response [2] -3.64% | max response [3] -7.87% | outcome [4] | outcome [5]

Cc1cc(O[C@@H]2O[C@H](COC(=O)CC(=O)O)[C@@H](O)[C@H](O)[C@H]2O)c(C(C)C)cc1O
inactive: max response [1] 0.0068% | max response [2] -1.41% | max response [3] 0.109% | max response [4] -13.3% | outcome [5]

CC1C2=CC(=O)OC2(O)CC2C1CCC1C(C)(C)CCC(O)C21C (stereo not given)
inactive: max response [1] -5.55% | max response [2] -27.5% | outcome [3] | max response [4] -9.97% | max response [5] 0.733%

C[C@@H]1O[C@@H](OC2C(O[C@H]3[C@H](O[C@H]4CC[C@@]5(C)C(CC[C@]6(C)C5CC=C5C7CC(C)(C)CC(O)[C@]7(C)CC[C@]56C)C4(C)C)O[C@H](C(=O)O)[C@@H](O)[C@@H]3O)OC(CO)C(O)C2O)[C@H](O)[C@H](O)[C@H]1O (stereo not given in full)
inactive: max response [1] 4.13% | max response [2] -5.35% | outcome [3] | max response [4] 3.37% | max response [5] 1.38%

COc1cc(C(C)=O)ccc1O[C@@H]1O[C@H](CO[C@@H]2OC[C@@H](O)[C@H](O)[C@H]2O)[C@@H](O)[C@H](O)[C@H]1O
inactive: max response [1] 0.428% | max response [2] -0.597% | max response [3] -2.37% | max response [4] 7.17% | outcome [5]

CCC(=O)N1CCc2cc(OC)c(O)cc2C1
inactive: max response [1] -24.5% | max response [2] -5.69% | outcome [3] | max response [4] -5.14% | max response [5] 3.84%

CC1(C)CC2C(O)C3=C(CC(C)(O)C2C1)C(=O)OC3 (stereo not given)
inactive: outcome [1] | max response [2] -1.51% | outcome [3] | outcome [4] | outcome [5]

O=c1[nH]ccc2nc(-c3ccc(CN4CCC(c5nc(-c6ccccn6)n[nH]5)CC4)cc3)c(-c3ccccc3)cc12
inactive: outcome [1] | outcome [3] | max response [4] -16.7% | outcome [5]
active: Potency [2] 5.17 µM

CN(C)CC(c1ccc(O)cc1)C1(O)CCCCC1 (stereo not given)
inactive: max response [1] 2.79% | max response [2] 2.78% | max response [3] -0.565% | outcome [4] | outcome [5]

CC(=O)c1ccc(O[C@@H]2O[C@H](CO[C@@H]3OC[C@@H](O)[C@H](O)[C@H]3O)[C@@H](O)[C@H](O)[C@H]2O)cc1
inactive: outcome [1] | max response [2] -1.26% | outcome [3] | max response [4] 4.67% | outcome [5]

CC(=O)O[C@@H]1[C@H](OC(C)=O)C[C@@]2(C)C(CC[C@@H](C)[C@]23Cc2c(O)cc4c(c2O3)CN([C@@H](CCC(=O)O)C(=O)O)C4=O)C1(C)C (stereo not given in full)
inactive: max response [1] -2.81% | max response [2] -1.84% | max response [3] -30.9% | max response [4] 5.86% | outcome [5]

Cc1cc(=O)oc2cc(NC(=O)[C@H](CCC(=O)O)NC(=O)[C@H](CC(C)C)NC(=O)[C@H](CC(C)C)NC(=O)OCc3ccccc3)ccc12 (Cbz-Leu-Leu-Glu-{AMC})
inactive: max response [1] -3.16% | max response [2] -3.22% | outcome [3] | max response [4] 3.3% | max response [5] -20.3%
